The supplement of paper PMC10849652
About 8,800 targets were measured; listed, in parts, are those with a hit and a random draw of the rest. About 0.5% of all pairs of compound and target were hits.

Legend:
Assay in all cases: log2 fold change, soluble protein after heating vs DMSO (PISA); higher = thermal stabilisation; K562 lysate, 10 uM; active = over 0.2 and 3.5 SD of the protein, either way, in both replicates (recomputed)
[1] = compound: CCCS(=O)(=O)Nc1ccc(F)c(C(=O)c2c[nH]c3ncc(-c4ccc(Cl)cc4)cc23)c1F [vemurafenib]
Summary of the method: (§1)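 Values give the log-two fold change in thermal stability against solvent controls, from duplicates. Crude K562 extract at 1 mg/mL protein, made by dounce homogenisation in PBS pH 7.4 with 1 mM MgCl2, was treated with 10 μM compound for 30 min. After 3 min heating across 48°C-58°C, aliquots were pooled, adjusted to 0.5% NP-40 at 4°C and centrifuged at 21,000xg for 90 min. The supernatant was measured by TMTpro 16plex LC-MS/MS with channel sums equalised.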

[2] = compound: CCCS(=O)(=O)Nc1ccc(F)c(C(=O)c2c[nH]c3ncc(Cl)cc23)c1F
Summary of the method: as §1

[3] = compound: CCN(CCCOc1ccc2c(Nc3cc(CC(=O)Nc4cccc(F)c4)[nH]n3)ncnc2c1)CCOP(=O)(O)O [barasertib]
Summary of the method: as §1

[4] = compound: CC[C@@H]1C(=O)N(C)c2cnc(Nc3ccc(C(=O)NC4CCN(C)CC4)cc3OC)nc2N1C1CCCC1
Summary of the method: as §1

[5] = compound: CC[C@@H]1C(=O)N(C)c2cnc(Nc3ccc(C(=O)N[C@H]4CC[C@H](N5CCN(CC6CC6)CC5)CC4)cc3OC)nc2N1C(C)C [volasertib]
Summary of the method: as §1

[6] = compound: CCn1c(C(=O)N(C2CC2)C2CC2)cc2c3c(ncn3C)c(Nc3cc(C)n(C)n3)nc21
Summary of the method: as §1

[7] = compound: CCn1cc(-c2ccnc3[nH]c(-c4cccc(CN(C)C)c4)cc23)c(-c2ccc(NC(=O)N(C)C)cc2)n1
Summary of the method: as §1

[8] = compound: CN1CCC(CNc2ccc3ncc(-c4cccc(OC(F)(F)F)c4)n3n2)CC1
Summary of the method: as §1

[9] = compound: CN1CCN(CCOc2cc(OC3CCOCC3)c3c(Nc4c(Cl)ccc5c4OCO5)ncnc3c2)CC1 [saracatinib]
Summary of the method: as §1

[10] = compound: CN1CCN(c2nc(C3=C(c4c[nH]c5ccccc45)C(=O)NC3=O)c3ccccc3n2)CC1 [sotrastaurin]
Summary of the method: as §1

[11] = compound: CN1CC[C@H](c2c(O)cc(O)c3c(=O)cc(-c4ccccc4Cl)oc23)[C@H](O)C1 [alvocidib]
Summary of the method: as §1

[12] = compound: CN1CCc2c(c3ccccc3n2Cc2ccc(C(=O)NO)cc2)C1 [Tubastatin A]
Summary of the method: as §1

[13] = compound: CNC(=O)C1=CC=CC=C1NC2=NC(=NC=C2Cl)NC3=C(C=C(C=C3)N4CCOCC4)OC
Summary of the method: as §1

[14] = compound: CNC(=O)c1ccc(Nc2ncc(C(F)(F)F)c(NCc3nccnc3N(C)S(C)(=O)=O)n2)cc1 [defactinib]
Summary of the method: as §1

[15] = compound: CNc1nc(-c2ccc3c(N)n[nH]c3c2)cc(N2C[C@@H](C(=O)NC3CCCCC3)CC[C@H]2C)n1
Summary of the method: as §1

[16] = compound: COC(=O)N[C@@H](C)CNc1nccc(-c2cn(C(C)C)nc2-c2cc(Cl)cc(NS(C)(=O)=O)c2F)n1 [encorafenib]
Summary of the method: as §1

[17] = compound: COC(=O)[C@H](CCSC)NC(=O)C1=C(C=C(C=C1)NC[C@H](CS)N)C2=CC=CC=C2
Summary of the method: as §1

[18] = compound: COc1cc(Nc2ncc3c(n2)-c2ccc(Cl)cc2C(c2c(F)cccc2OC)=NC3)ccc1C(=O)O [alisertib]
Summary of the method: as §1

[19] = compound: COc1cc2nc(-c3cc(F)ccc3O)nc(N[C@@H]3CNC[C@H]3C(C)(C)O)c2cc1OC
Summary of the method: as §1

[20] = compound: COc1cc2ncnc(Nc3ccc(F)c(Cl)c3)c2cc1OCCCN1CCOCC1 [gefitinib]
Summary of the method: as §1

Measured: log2 fold change

HEATR6 (UniProt Q6AI08)
inactive: [1] 0.052 | [2] 0.031 | [3] 0.109 | [4] -0.076 | [5] -0.019 | [6] 0.073 | [7] -0.001 | [8] -0.008 | [9] -0.007 | [10] 0.064 | [11] 0.03 | [12] -0.1 | [13] 0.025 | [14] 0.011 | [15] 0.008 | [16] 0.039 | [17] 0.101 | [18] -0.028 | [19] -0.01 | [20] 0.001

IMMT (UniProt C9J406)
inactive: [1] -0.018 | [2] -0.036 | [3] -0.105 | [4] 0.098 | [5] -0.015 | [6] 0.018 | [7] -0.464 | [8] -0.037 | [9] 0.074 | [10] 0.02 | [11] -0.027 | [12] -0.076 | [13] -0.162 | [14] 0.075 | [15] 0.008 | [16] -0.085 | [17] -0.166 | [18] -0.031 | [19] -0.073 | [20] -0.052

KBTBD4 isoform 2 (UniProt Q9NVX7)
UniProt Q9NVX7, sequence (Q9NVX7 whole entry, looked up): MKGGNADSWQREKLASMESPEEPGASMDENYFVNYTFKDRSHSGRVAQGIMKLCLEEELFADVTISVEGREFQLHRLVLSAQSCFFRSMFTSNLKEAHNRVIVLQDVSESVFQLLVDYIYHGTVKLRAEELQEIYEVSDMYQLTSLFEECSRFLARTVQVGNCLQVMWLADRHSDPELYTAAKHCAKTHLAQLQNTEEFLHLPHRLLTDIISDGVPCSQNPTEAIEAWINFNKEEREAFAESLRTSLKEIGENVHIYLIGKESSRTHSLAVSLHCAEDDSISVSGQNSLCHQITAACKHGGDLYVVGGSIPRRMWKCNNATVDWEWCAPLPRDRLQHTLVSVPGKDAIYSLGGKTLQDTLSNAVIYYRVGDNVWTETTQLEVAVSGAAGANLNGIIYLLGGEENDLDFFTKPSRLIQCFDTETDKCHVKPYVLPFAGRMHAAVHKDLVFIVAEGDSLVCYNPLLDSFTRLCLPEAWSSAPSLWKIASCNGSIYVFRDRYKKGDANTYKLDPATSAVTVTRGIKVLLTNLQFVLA
inactive: [1] 0 | [2] 0.021 | [3] 0.013 | [4] 0.063 | [5] -0.022 | [6] 0.031 | [7] -0.04 | [8] -0.032 | [9] 0.086 | [10] 0.032 | [11] -0.064 | [12] -0.048 | [13] -0.016 | [14] 0.024 | [15] 0.193 | [16] 0.048 | [17] -0.08 | [18] -0.098 | [19] -0.046 | [20] 0.121

IMMT (UniProt Q16891)
active: [8] -0.212
inactive: [1] -0.016 | [2] -0.006 | [3] 0.004 | [4] -0.046 | [5] 0.015 | [6] 0.015 | [7] -0.005 | [9] 0.01 | [10] -0.012 | [11] 0.031 | [12] -0.079 | [13] -0.03 | [14] 0.019 | [15] -0.041 | [16] 0.014 | [17] -0.045 | [18] 0.034 | [19] -0.145 | [20] -0.022

KCTD20 (UniProt Q7Z5Y7)
UniProt Q7Z5Y7, sequence (Q7Z5Y7 whole entry, looked up): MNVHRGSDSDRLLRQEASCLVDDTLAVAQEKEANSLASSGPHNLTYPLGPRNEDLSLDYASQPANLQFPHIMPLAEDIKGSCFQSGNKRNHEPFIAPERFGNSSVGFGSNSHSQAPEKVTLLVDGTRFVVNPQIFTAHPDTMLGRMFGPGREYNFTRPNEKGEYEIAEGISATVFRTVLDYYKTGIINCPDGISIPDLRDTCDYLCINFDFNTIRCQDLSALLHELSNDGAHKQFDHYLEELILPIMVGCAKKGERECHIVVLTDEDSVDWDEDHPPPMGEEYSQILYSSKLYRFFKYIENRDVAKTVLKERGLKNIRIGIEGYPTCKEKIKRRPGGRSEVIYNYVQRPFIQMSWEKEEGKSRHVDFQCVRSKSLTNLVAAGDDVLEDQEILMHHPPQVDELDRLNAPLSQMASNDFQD
inactive: [1] 0.17 | [2] 0.02 | [3] 0.052 | [4] 0.046 | [5] 0.007 | [6] -0.055 | [7] 0.018 | [8] -0.037 | [9] 0.048 | [10] 0.025 | [11] 0.05 | [12] -0.174 | [13] 0.01 | [14] -0.041 | [15] -0.025 | [16] -0.165 | [17] -0.058 | [18] -0.089 | [19] -0.095 | [20] 0.035

IARS2 (UniProt Q9NSE4)
active: [5] 0.312
inactive: [1] -0.007 | [2] -0.005 | [3] 0.037 | [4] -0.003 | [6] -0.013 | [7] 0.198 | [8] -0.032 | [9] -0.002 | [10] 0.003 | [11] 0.072 | [12] 0.021 | [13] -0.026 | [14] 0.004 | [15] -0.003 | [16] -0.006 | [17] 0.014 | [18] -0.013 | [19] -0.011 | [20] 0.004

HDHD5 (UniProt Q9BXW7)
UniProt Q9BXW7, sequence (Q9BXW7 whole entry, looked up): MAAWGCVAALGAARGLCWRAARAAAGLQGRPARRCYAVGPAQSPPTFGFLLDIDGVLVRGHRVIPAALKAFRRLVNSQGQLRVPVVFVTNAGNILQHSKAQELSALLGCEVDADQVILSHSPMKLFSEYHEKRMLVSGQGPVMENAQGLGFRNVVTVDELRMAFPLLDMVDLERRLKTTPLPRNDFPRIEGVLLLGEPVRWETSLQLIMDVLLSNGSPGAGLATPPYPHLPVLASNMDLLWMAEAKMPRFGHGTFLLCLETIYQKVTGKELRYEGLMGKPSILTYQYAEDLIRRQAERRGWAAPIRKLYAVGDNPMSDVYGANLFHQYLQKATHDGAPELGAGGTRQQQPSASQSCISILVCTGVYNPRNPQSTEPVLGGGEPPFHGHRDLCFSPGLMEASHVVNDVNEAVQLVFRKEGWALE
inactive: [1] -0.033 | [2] 0.043 | [3] -0.137 | [4] -0.076 | [5] -0.02 | [6] 0.01 | [7] 0 | [8] 0.011 | [9] -0.06 | [10] 0.05 | [11] -0.097 | [12] -0.078 | [13] 0.041 | [14] -0.069 | [15] 0.034 | [16] 0.026 | [17] 0.024 | [18] 0.031 | [19] 0.012 | [20] -0.063

GPLD1 (UniProt P80108)
UniProt P80108, sequence (P80108 whole entry, looked up): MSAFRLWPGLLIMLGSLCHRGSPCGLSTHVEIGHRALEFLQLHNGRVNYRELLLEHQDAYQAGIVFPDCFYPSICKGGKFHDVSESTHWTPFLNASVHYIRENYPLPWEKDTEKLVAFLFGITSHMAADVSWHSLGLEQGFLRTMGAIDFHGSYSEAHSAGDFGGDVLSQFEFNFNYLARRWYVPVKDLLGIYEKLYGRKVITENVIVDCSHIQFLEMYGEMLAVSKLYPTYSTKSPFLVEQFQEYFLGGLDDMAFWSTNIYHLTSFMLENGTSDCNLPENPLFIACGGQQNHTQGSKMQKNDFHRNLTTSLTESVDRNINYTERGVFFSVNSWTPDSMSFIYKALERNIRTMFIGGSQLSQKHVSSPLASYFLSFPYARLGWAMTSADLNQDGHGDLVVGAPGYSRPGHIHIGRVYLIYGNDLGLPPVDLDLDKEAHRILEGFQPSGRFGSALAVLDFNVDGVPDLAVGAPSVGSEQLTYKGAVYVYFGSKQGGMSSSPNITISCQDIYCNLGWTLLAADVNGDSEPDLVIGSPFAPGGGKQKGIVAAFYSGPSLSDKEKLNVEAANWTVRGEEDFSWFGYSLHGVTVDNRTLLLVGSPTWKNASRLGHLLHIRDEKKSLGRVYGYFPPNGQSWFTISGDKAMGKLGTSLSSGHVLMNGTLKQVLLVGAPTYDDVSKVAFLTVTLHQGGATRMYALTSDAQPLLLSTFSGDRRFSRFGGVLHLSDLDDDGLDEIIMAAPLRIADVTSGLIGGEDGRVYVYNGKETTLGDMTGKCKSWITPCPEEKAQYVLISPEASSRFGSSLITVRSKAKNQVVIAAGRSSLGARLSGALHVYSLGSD
inactive: [9] 0.236 | [10] -0.13 | [15] -0.452

ITGB1BP2 (UniProt Q9UKP3)
UniProt Q9UKP3, sequence (Q9UKP3 whole entry, looked up): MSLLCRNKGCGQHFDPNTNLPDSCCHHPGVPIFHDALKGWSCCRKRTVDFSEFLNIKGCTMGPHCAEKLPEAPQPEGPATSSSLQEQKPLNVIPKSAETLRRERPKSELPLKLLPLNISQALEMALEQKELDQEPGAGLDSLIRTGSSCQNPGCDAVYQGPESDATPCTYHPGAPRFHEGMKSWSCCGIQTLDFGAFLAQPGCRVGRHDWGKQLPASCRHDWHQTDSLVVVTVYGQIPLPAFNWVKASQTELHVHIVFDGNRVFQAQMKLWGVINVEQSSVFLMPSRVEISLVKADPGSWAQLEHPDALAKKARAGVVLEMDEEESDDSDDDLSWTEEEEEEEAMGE
inactive: [1] 0.045 | [4] -0.07 | [7] -0.032 | [8] 0.443 | [9] 0.005 | [11] -0.116 | [14] -0.112 | [15] -0.018 | [16] -0.137 | [17] 0.044

IPP (UniProt Q9Y573)
inactive: [1] -0.102 | [2] 0.056 | [4] 0.169 | [5] -0.162 | [6] 0.006 | [7] 0.057 | [8] -0.014 | [9] -0.035 | [11] 0.001 | [12] -0.075 | [13] -0.07 | [14] 0.016 | [15] 0.029 | [16] -0.138 | [17] -0.171 | [19] 0.06

HNRNPUL1 (UniProt M0R247)
inactive: [3] 0.109 | [7] 0.004 | [8] 0.037 | [11] -0.042 | [13] -0.03

GSTM2 (UniProt P28161)
UniProt P28161, sequence (P28161 whole entry, looked up): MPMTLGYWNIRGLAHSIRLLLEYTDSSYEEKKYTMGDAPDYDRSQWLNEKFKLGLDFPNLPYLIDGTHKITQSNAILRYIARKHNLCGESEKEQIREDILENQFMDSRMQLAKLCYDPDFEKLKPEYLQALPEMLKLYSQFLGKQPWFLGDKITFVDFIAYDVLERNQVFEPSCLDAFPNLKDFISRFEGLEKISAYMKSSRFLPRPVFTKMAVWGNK
inactive: [1] -0.005 | [2] 0.07 | [3] 0.024 | [4] 0.015 | [5] 0.005 | [6] -0.027 | [7] 0.131 | [8] -0.091 | [9] 0.003 | [11] 0.079 | [12] 0.045 | [13] 0.009 | [14] 0.036 | [15] -0.016 | [16] -0.024 | [17] 0.068 | [18] 0.01 | [19] -0.015 | [20] 0.034

ITPR2 (UniProt Q14571)
inactive: [2] -0.044 | [5] 0.336 | [6] -0.222 | [9] 0.088 | [12] -0.03 | [13] 0.074 | [15] 0.239 | [18] 0.001 | [19] 0.234 | [20] -0.019

GTPBP6 (UniProt O43824)
UniProt O43824, sequence (O43824 whole entry, looked up): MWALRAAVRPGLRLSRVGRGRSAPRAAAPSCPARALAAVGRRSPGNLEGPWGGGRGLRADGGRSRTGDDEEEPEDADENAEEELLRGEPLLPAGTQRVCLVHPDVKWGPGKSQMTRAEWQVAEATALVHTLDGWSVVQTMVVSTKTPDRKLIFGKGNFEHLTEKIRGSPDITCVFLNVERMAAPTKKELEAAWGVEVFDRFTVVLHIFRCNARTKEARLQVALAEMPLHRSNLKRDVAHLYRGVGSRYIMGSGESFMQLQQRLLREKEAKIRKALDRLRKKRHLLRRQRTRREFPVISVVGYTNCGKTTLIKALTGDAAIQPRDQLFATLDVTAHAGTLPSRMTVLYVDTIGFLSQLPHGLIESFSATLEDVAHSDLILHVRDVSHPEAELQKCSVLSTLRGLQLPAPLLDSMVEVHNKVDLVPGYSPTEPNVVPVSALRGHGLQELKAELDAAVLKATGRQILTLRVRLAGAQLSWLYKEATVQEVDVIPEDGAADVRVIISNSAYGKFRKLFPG
inactive: [1] -0.089 | [4] 0.32 | [7] -0.062 | [8] -0.096 | [9] -0.166 | [11] 0.046 | [14] 0.163 | [15] 0.673 | [16] -0.076 | [17] 0.235

IGFBP4 (UniProt P22692)
inactive: [2] -0.171 | [3] -0.281 | [5] -0.002 | [6] 0.04 | [7] -0.063 | [8] 0.009 | [9] 0.016 | [10] -0.028 | [11] -0.149 | [12] -0.083 | [13] 0.045 | [15] -0.084 | [18] -0.005 | [20] 0.005
active: [19] 0.454

GPA33 (UniProt Q99795)
UniProt Q99795, sequence (Q99795 whole entry, looked up): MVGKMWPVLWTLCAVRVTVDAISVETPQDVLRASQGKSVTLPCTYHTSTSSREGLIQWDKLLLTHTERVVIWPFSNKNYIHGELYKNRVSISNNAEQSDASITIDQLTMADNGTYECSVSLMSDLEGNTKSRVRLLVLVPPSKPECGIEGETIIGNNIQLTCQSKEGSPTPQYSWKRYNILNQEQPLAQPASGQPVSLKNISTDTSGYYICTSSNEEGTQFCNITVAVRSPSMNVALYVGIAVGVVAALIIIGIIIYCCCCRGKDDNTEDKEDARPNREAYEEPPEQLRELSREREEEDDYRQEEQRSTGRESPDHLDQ
active: [7] -0.925 | [8] 0.612
inactive: [1] -0.038 | [2] -0.014 | [3] -0.047 | [4] -0.011 | [5] 0.081 | [6] -0.032 | [9] -0.005 | [11] -0.349 | [12] 0.103 | [13] -0.076 | [14] -0.099 | [15] -0.193 | [16] 0.053 | [17] -0.027 | [18] 0.071 | [19] 0.039 | [20] 0.125

HNRNPM (UniProt M0R019)
inactive: [1] -0.137 | [14] -0.112

IGF2BP2 isoform 6 (UniProt Q9Y6M1)
UniProt Q9Y6M1, sequence (Q9Y6M1 whole entry, looked up): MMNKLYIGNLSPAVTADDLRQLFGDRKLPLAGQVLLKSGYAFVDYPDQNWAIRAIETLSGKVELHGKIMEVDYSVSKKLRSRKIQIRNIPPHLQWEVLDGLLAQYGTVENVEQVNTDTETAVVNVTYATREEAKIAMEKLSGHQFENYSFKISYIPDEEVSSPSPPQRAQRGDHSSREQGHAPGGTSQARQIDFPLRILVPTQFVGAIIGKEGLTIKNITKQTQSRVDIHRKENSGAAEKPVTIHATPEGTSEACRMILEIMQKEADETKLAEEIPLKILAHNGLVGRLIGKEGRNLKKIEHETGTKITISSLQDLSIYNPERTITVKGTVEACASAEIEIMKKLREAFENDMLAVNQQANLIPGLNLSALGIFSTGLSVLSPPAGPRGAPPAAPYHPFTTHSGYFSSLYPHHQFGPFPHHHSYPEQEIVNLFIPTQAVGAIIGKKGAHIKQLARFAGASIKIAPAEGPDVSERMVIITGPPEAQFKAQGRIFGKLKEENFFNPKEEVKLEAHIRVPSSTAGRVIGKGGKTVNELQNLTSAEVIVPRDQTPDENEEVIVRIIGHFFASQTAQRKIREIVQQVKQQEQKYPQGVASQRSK
inactive: [2] -0.003 | [5] -0.153 | [19] 0.289

ITM2B (UniProt Q9Y287)
UniProt Q9Y287, sequence (Q9Y287 whole entry, looked up): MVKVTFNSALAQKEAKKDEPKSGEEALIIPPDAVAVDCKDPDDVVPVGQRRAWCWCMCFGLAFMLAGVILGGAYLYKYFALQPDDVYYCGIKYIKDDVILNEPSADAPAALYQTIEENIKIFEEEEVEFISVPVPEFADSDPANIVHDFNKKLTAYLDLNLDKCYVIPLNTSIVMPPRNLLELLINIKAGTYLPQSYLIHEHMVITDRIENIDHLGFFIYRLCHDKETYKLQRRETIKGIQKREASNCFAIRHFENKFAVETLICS
inactive: [1] 0.021 | [3] 0.258 | [6] -0.012 | [7] -0.141 | [8] 0.069 | [9] -0.053 | [10] -0.012 | [11] 0.015 | [12] 0.007 | [13] 0.037 | [14] 0.16 | [15] 0.074 | [18] 0.006 | [20] 0.008

H3-3A (UniProt P84243)
inactive: [1] 0.027 | [2] 0.015 | [3] 0.067 | [4] -0.017 | [5] -0.006 | [7] 0.027 | [8] -0.025 | [10] -0.028 | [11] 0.021 | [13] 0.063 | [14] -0.04 | [16] 0.132 | [17] -0.034 | [19] -0.032

HMGN5 (UniProt Q5JSK9)
inactive: [2] -0.013 | [3] -0.03 | [4] 0.039 | [5] 0.054 | [16] 0.055 | [17] -0.111 | [18] 0.049 | [19] 0.055 | [20] 0.063

HSPBAP1 (UniProt Q96EW2)
UniProt Q96EW2, sequence (Q96EW2 whole entry, looked up): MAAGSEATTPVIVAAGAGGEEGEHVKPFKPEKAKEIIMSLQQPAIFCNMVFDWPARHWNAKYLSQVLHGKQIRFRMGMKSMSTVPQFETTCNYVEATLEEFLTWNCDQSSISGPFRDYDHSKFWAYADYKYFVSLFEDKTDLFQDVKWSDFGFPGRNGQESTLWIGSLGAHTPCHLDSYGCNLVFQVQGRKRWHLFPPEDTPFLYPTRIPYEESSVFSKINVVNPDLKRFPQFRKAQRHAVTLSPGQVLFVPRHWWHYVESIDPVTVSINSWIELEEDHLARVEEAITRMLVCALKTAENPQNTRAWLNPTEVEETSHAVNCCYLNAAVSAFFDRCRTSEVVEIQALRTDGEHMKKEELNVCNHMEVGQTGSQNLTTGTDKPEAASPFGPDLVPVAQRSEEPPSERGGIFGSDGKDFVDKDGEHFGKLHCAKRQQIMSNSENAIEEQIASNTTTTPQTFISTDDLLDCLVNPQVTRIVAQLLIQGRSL
inactive: [2] 0.04 | [3] 0.012 | [4] 0.155 | [5] 0.044 | [6] -0.058 | [7] -0.293 | [8] -0.038 | [9] -0.054 | [10] 0.027 | [11] -0.094 | [12] -0.139 | [13] 0.02 | [16] 0.097 | [17] -0.154 | [18] -0.113 | [19] -0.104 | [20] -0.005
active: [15] -0.547
